# Laboratory results reported in PubChem BioAssay (NCI).
# Several values for one entry are separate records, joined by “and”; a condition that tells them apart may be missing. Equal entries are not always repeated. Compounds without any hit were thinned out: in the full panel of roughly 83,000, 20% have a hit.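 Treatment: one concentration, 48 hours, 96-well format. Scoring: percent growth, with anything below 10 considered active.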 Values without a mark were called inactive. Activity calls are given as the source filed them.
# Columns and labels:
# Experiment in all cases: NCI-60 one-dose screen, 48 h (100 = growth as untreated, 0 = no growth, -100 = all killed)
# Settings in all cases: 10 µM unless noted
# [1] = test system: UACC-62 melanoma
# [2] = test system: TK-10 renal
# [3] = test system: HCT-15 colon
# [4] = test system: HT29 colon
# [5] = test system: SNB-75 CNS
# [6] = test system: U251 CNS
# [7] = test system: PC-3 prostate
# [8] = test system: SK-MEL-5 melanoma
# [9] = test system: LOX IMVI melanoma
# [10] = test system: SK-MEL-28 melanoma
# [11] = test system: SK-MEL-2 melanoma
# [12] = test system: EKVX NSCLC
# [13] = test system: SN12C renal
# [14] = test system: UO-31 renal
# [15] = test system: ACHN renal
# [16] = test system: CAKI-1 renal
# [17] = test system: A498 renal
# [18] = test system: HL-60(TB) leukemia
# [19] = test system: CCRF-CEM leukemia
# [20] = test system: SNB-19 CNS
SMILES,growth [1],growth [2],growth [3],growth [4],growth [5],growth [6],growth [7],growth [8],growth [9],growth [10],growth [11],growth [12],growth [13],growth [14],growth [15],growth [16],growth [17],growth [18],growth [19],growth [20]
CCCC[C@@H]1CCN2C[C@@H](O)[C@@H](O)[C@@H]2[C@H]1O,111% [100 µM] and 89.9% [100 µM],113% [100 µM] and 98.7% [100 µM],,,,,,,,,,,,,,,,,,
COc1cc2c(cc1OC)[C@@H]1C(=O)c3ccc4c(c3O[C@@H]1CO2)C[C@H](C(C)C)O4,,,79.1%,83.1%,90.1%,57.8%,9.13% (active),17.9%,53%,98.5%,91%,26.7%,86.9%,46.1%,59.3%,45.1%,86.8%,19%,42.6%,
CC1(C)N=C(N)N=C(N)N1c1ccc(CCC(=O)Nc2ccc(S(=O)(=O)F)cc2)cc1,26.2%,24.3%,46.2%,9.44% (active),51.8%,,20.2%,34.8%,15.8%,52%,50.4%,,33.4%,82.3%,64.5%,28.8%,60.3%,18.8%,18.9%,55%
NC(=O)Oc1cc(OC(N)=O)cc(N(CCCl)CCCl)c1,46.2%,,68.9%,64.1%,49.2%,,71.7%,73.3%,42.6%,82.5%,93.2%,,,34.5%,15.7%,-24.7% (active),77.6%,15.1%,13.4%,74.6%
O=[N+]([O-])c1ccc(CI)cc1,79.6%,,8.86% (active),47.8%,96.4%,,95.6%,,,104%,,,60%,91.9%,65.5%,54.5%,95.7%,64.4%,21.5%,106%
Cc1ccccc1-n1c(/C=C\c2ccccn2)nc2ccccc2c1=O,64.5%,49%,,79.7%,44.9%,,56.5%,73.7%,,83.2%,79.4%,82.8%,77.7%,54.7%,,31.2%,62.1%,19.9%,29.9%,87.9%
c1ccc2nc(-c3ccc4ccccc4n3)ccc2c1,,,,,,,,,,,,,,,,,,101%,,
COC12CC3(C)C(C4=CC(=O)OC4)CCC3(O)C3CCC4=CC(=O)CCC4(CO1)C32 (centres undefined),,101%,101%,103%,90.6%,103%,,106%,102%,122%,24.9%,103%,105%,80.7%,96.8%,105%,120%,,116%,107%
Nc1nc(=S)nc(N)[nH]1,101%,,101%,104%,,97%,,103%,,100%,101%,92.9%,80.5%,74.1%,103%,101%,98.4%,92.6%,,97.2%
CC1CCNC(C)C1 (centres undefined),,,,,,,,,,,,,,,,,,113%,,
Cc1c2ccncc2c(C)c2c1[nH]c1ccccc12,,-81.3% (active),-40.3% (active),2% (active),-89% (active),-82.2% (active),,-97.7% (active),-77.6% (active),-96.7% (active),-85.8% (active),-21.8% (active),-75.8% (active),-82.1% (active),-92.3% (active),-90.7% (active),-94.8% (active),-45.1% (active),,-84.8% (active)
O=[N+]([O-])c1c(Cl)cc(Cl)c([N+](=O)[O-])c1Cl,,112%,85.9%,100%,,96.1%,83.2%,101%,33.6%,100%,112%,,108%,151%,103%,,111%,,53.5%,113%
